Rows were chosen to be rich in hits. Some 4.1% of all compounds tested hit in one or more screens of this group.
DAX1 inh-1 = blocks DAX1 repression of SF-1 activated StAR promoter. HEK293T StAR-luciferase reporter, SF-1/DAX-1 repression relief. inhibition, % at 6.8 µM. 370,000 tested, 1.1% active. AID 652010;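 active means inhibition above the mean over all tested compounds plus 3 SD, cut at about 3.6% in these data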;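 further: higher inhibition means more luminescence from relief of DAX-1 repression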
hgDAF12 agonist = agonists of H. glycines DAF-12 nuclear receptor; HEK293 GAL4-hgDAF12 UAS-luciferase reporter, agonist luminescence; normalized to butyrate control; activation, % at 6.8 µM; 370,000 tested, 1.8% active; AID 687014;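 active means activation above a cutoff set at the mean of all screened compounds plus 3 SD, cut at about 10% in these data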
ssDAF12 agonist = activates DAF-12 receptor from parasite S. stercoralis | 370,000 tested, 1% active | activation, % at 6.8 µM | HEK293 ssDAF-12/GRIP1 lit1-tk-luc reporter, luminescence; % of 3 µM dafachronic acid response;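 active means activation above the mean over all tested compounds plus 3 SD, cut at about 0.9% in these data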
DAX1 inh-2 = inhibitors of human orphan nuclear receptor DAX1 (NR0B1); HEK293 Gal4-DAX1 luciferase reporter, luminescence; inhibition, % at 6.75 µM; 340,000 tested, 0.99% active;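 active means inhibition above the mean over all tested compounds plus 3 SD, cut at about 4.2% in these data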;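 further: inhibition shows as a rise in luminescence from relieved DAX1 repression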
Target sequence (P51843 207-470 limits assumed): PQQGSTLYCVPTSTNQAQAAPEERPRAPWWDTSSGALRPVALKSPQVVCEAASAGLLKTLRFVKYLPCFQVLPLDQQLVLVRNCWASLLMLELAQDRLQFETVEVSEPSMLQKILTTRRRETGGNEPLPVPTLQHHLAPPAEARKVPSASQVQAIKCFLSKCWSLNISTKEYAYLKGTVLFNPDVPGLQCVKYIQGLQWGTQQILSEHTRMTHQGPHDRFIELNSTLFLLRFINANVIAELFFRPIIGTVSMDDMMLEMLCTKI
hcDAF-12 act = H. contortus DAF-12 activation, primary screen; HEK293 hcDAF-12 lit1-tk-luc reporter, luminescence; 0% DMSO, 100% Δ7-dafachronic acid; activation, % at 6.8 µM; 370,000 tested, 1.4% active; AID 652067;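 active means activation above the mean of all tested compounds plus 3 SD, cut at about 5.5% in these data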
Large screens that a line does not name were inactive.

COc1cccc(NC(=O)Nc2c(-c3ccc(C(F)(F)F)cc3)nc3ncccn23)c1	none (no result: DAX1 inh-2)
Brc1ccc(OCc2nc3ccccc3[nH]2)cc1	hgDAF12 agonist 12.4, hcDAF-12 act 6.0
Cc1cc(C(=O)Nc2nc3c(s2)CCCC3)cs1	hcDAF-12 act 6.0
CN1[C@@H](Cc2ccccc2)COc2cc(N3CCCC3)ccc2S1(=O)=O	none (no result: DAX1 inh-2)
Cc1ccc(N/C=C/C(=O)c2ccc(C)cc2)cc1	hgDAF12 agonist 12.7
COC(=O)[C@]12CCCCC=C1N(Cc1ccc(OC)cc1)C(=O)[C@@H]2CC(=O)N1CCOCC1	none (no result: DAX1 inh-2)
CCOc1ccc2nc(NC(=O)Cc3cccs3)sc2c1	none (no result: DAX1 inh-1, hgDAF12 agonist, ssDAF12 agonist, hcDAF-12 act)
O=C1C=CC(=O)N1c1ccc(Nc2ccccc2)cc1	none
O=C(NC1CC2CCCC(C1)N2C(=O)NC1CCCCC1)c1ccc(F)cc1 (centres undefined)	none
Cc1ccccc1-c1cccc([C@@H]2C[C@H]3C(CN2)CON3C)c1 (some centres undefined)	none
c1ccc2c(c1)oc1c(Nc3ccc(CN4CCOCC4)cc3)ncnc12	hgDAF12 agonist 11
O=C(NCCc1ccccc1)c1cnc2n(c1=O)CCS2	ssDAF12 agonist 1.3
Cc1[nH]n(-c2ccccc2)c(=O)c1/C=N/O	none
Cc1c(C(=O)N(C)Cc2cccc(F)c2)oc2c(Cl)cccc12	none
O=C(c1cc(-c2ccc3c(c2)OCO3)on1)N1CCCCC1	hcDAF-12 act 5.8
Cc1ccnc2nc(C(=O)Nc3nc4ccccc4s3)nn12	DAX1 inh-1 4.3, hgDAF12 agonist 12.5, ssDAF12 agonist 1.0, hcDAF-12 act 6.3
Cc1cc(C)c2c(c1)/C(=N/NC(=S)Nc1ccc(F)cc1)CCC2	none
COCCCN1C(=O)[C@H](CC(=O)NCCC(C)C)[C@]2(C(=O)OC)CCCCC=C12	none (no result: DAX1 inh-2)
Cc1noc(C)c1C(=O)NC(Cc1c[nH]c2ccccc12)C(=O)O (centres undefined)	ssDAF12 agonist 1.2
Cc1cc(C)n(C(C[N+](=O)[O-])c2ccc(Cl)cc2)n1 (centres undefined)	none
CC(=O)OCC1=C(C(=O)O)N2C(=O)C(NC(=O)c3ccc(COc4cccc(Cl)c4Cl)o3)C2SC1 (centres undefined)	none
Cc1ccc(S(=O)(=O)SC/C=C/CSS(=O)(=O)c2ccc(C)cc2)cc1	DAX1 inh-2 5.5
N#Cc1cccc(C#N)c1N1CCC(C#N)CC1	hgDAF12 agonist 11.4 (no result: DAX1 inh-2)
CC1CCCCC1NC(=O)c1cc(Cl)nc2ccccc12 (centres undefined)	ssDAF12 agonist 1.4
O=C(CN1C(=O)c2ccccc2S1(=O)=O)NCc1ccc(F)cc1	none
CC(=O)Nc1ccc(-c2cc3ccccc3o2)cc1	ssDAF12 agonist 0.9, DAX1 inh-2 4.5
CC(C)CN1CCC(=O)N(CCOc2ccccc2)CC1	DAX1 inh-2 4.3
CCCC(=O)Nc1ccc2oc(-c3ccc(OC)c(Br)c3)nc2c1	none
C(=N\Nc1nc(-c2ccccc2)cs1)/c1cccs1	hcDAF-12 act 5.8
CC(=O)Oc1cc(O)c2c(=O)c(OC(C)=O)c(-c3ccc(OC(C)=O)c(OC(C)=O)c3)oc2c1	DAX1 inh-2 4.5 (no result: DAX1 inh-1, hgDAF12 agonist, ssDAF12 agonist, hcDAF-12 act)
COc1ccccc1-c1cc(-c2cc(Cl)ccc2O)n[nH]1	none
COc1ccc(Br)cc1/C=N/Nc1cccc(C(=O)O)c1	none
Nc1nnc(SCc2cn3cc(Cl)ccc3n2)s1	hgDAF12 agonist 12
COc1ccc2nc(N/C(N)=N/S(C)(=O)=O)nc(C)c2c1	DAX1 inh-2 4.6
CC1=NN(C(N)=S)C(=O)C1N=Nc1cccc([N+](=O)[O-])c1 (centres undefined)	DAX1 inh-2 6.8
CC(=O)c1cccc(NC(=O)c2cnccn2)c1	none
c1ccc2c(c1)oc1c(Nc3ccc4c(c3)OCO4)ncnc12	hgDAF12 agonist 12
COc1ccc(CC(=O)Nc2cccc(-c3cn4ccccc4n3)c2)cc1	DAX1 inh-2 5.4
CC(=O)c1ccc(NC(=O)CCS(=O)(=O)c2ccc3c(c2)n(C)c(=O)c(=O)n3C)cc1	DAX1 inh-2 4.8 (no result: DAX1 inh-1, hgDAF12 agonist, ssDAF12 agonist, hcDAF-12 act)
C/C(=N\NC(=O)c1ccco1)c1ccc(-c2ccccc2)cc1	hgDAF12 agonist 13
CC(C)=CC(=O)Nc1c(C)cc(C)cc1Cl	DAX1 inh-2 4.6
Cc1nnc(SCc2ccc(F)cc2)s1	none
Cn1ccsc1=NC(=O)c1cccc(C#N)c1	DAX1 inh-2 4.5
CC(=O)c1ccc(NC(=O)c2cc(C)nc3ccccc23)cc1	DAX1 inh-2 4.4
O=C(CCNC(=O)c1ccc(Br)cc1)NCCCN1CCCC1=O	none
O=C(O)CCCCCNC(=O)CCn1nnc2ccccc2c1=O	DAX1 inh-2 5.9
O=[N+]([O-])c1ccc(NN=C(c2ccccc2)c2ccccc2)nc1	none

Source: PubChem
